From PubChem BioAssay
Only some compounds are listed: those with a hit (about 3.5% of all), similar ones and a draw of the others.
ATG4B inhibitor: ATG4B (human) cysteine protease inhibition. inhibition, % at 8.33 µM. Q9Y4P1. AID 504462. actives 0.51% (n = 340,000). ATG4B cleavage of LC3-PLA2, NBD-HPC fluorescence, 1 h; in the data active = inhibition above about 40%
Target sequence (Q9Y4P1 whole entry, looked up): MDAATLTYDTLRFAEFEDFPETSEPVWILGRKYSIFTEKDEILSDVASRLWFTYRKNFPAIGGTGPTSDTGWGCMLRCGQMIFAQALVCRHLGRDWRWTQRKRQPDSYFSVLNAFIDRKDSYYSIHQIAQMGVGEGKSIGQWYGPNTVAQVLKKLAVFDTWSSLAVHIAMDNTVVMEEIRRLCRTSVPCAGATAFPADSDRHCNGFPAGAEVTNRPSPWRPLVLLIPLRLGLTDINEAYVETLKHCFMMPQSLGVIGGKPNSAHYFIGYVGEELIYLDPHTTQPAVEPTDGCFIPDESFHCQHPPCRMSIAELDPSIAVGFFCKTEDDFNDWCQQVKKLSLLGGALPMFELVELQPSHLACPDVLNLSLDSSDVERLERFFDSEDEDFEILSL
CHRM1 PAM: positive allosteric modulators of human M1 muscarinic receptor; CHO-K1 hM1, Fluo-8 calcium fluorescence, ACh EC20; 0% = ACh EC20, 100% = maximal ACh; actives 0.088% (n = 360,000); P11229; AID 588819; activation, % at 3 µM; in the data active = activation above about 19%, passing the limit was not always enough
M1 antag: human CHRM1 antagonism; P11229; CHO-K1 hM1, Fluo-8 calcium fluorescence, ACh EC80 antagonist; actives 1.3% (n = 360,000); inhibition, % at 3 µM;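 active = percent inhibition above its own plate's cutoff, namely the mean of that plate's compound wells plus 3 SD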;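 also: peak over basal fluorescence ratio during 140 s after agonist addition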
Myeloid diff 2: compounds promoting myeloid differentiation | actives 1% (n = 360,000) | ER-HoxA9 myeloid progenitors, lysozyme-GFP differentiation, flow cytometry | calls only at 10 µM | AID 624256;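 active = normalized GFP-positive differentiation at or above the plate's own cutoff, the solvent-only control mean plus 3 SD; inconclusive = no clear call, values can overlap the other calls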;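 also: cells exposed to compound for four days before flow analysis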
CHRM1 agonist: activates human CHRM1 receptor. P11229. CHO-K1 hM1, Fluo-8 calcium fluorescence, agonist mode; 0% DMSO, 100% acetylcholine EC100. activation, % at 3 µM. actives 0.33% (n = 360,000);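 active = activation above the run's mean compound activation plus 3 SD, cut at about 16% in these data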;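 also: peak over basal fluorescence ratio within a 140 s kinetic read after compound addition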
SKN-1 block: C. elegans SKN-1 inhibition. C. elegans VP596 Pgst-4::GFP/RFP ratio, acrylamide-induced, 24 h. inhibition, % at 21.8 µM. actives 0.49% (n = 360,000);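 active = interference check ratio from 0.5 to 1.5 plus GFP to RFP signal ratio inhibition reaching or exceeding a fixed threshold, cut at about 30% in these data, passing the limit was not always enough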
PLA2 ctr: inhibits human PLA2, flagging false ATG4B inhibitors. purified PLA2, NBD-C6-HPC fluorescence, 45 min. AID 588402. shares compounds with ATG4B inhibitor. actives 66% (n = 1,600). inhibition, % at 8.33 µM; in the data active = inhibition above about 50%
Target sequence (P04054 whole entry, looked up): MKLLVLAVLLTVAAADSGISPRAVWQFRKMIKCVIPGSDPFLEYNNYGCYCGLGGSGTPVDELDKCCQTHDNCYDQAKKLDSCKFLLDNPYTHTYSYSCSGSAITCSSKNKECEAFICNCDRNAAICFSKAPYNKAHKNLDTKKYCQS
Of the large screens only hits and unclear results are named; the others gave an inactive call (follow-up assays come after a bar, where shown).

CCOC(=O)c1cccc(C2=C(CNC(=O)c3ccc([N+](=O)[O-])cc3)[C@H]3CC[C@@H](C2)N3Cc2ccccc2)c1	none (no result: ATG4B inhibitor)
CCCCCn1c(N)c(C(=O)NCCN2CCOCC2)c2nc3ccccc3nc21	SKN-1 block 34
N#CC1=C(N)Oc2c(c(=O)oc3ccccc23)C1c1ccc(OC(=O)N2CCOCC2)cc1 (stereo not given)	none
CN1C(=O)C(=Cc2ccccc2OCc2ccccc2Cl)C(=O)N(C)C1=O	ATG4B inhibitor 50.3 | PLA2 ctr 51.8
O=c1cccc2n1CC1CC2CN(Cc2cccc(Cl)c2Cl)C1 (stereo not given)	none
CC[C@H](C)/C=C(C)/C=C/C1=CC2=C(Cl)C(=O)[C@](C)(OC(C)=O)C(=O)C2=CO1	ATG4B inhibitor 55.1 | PLA2 ctr 71.0
N#CC(CCN1CCOCC1)(c1ccccc1)c1ccccc1	M1 antag 41
C[C@]12CCC3C(CC[C@H]4C[C@@H](O)CC[C@]34C)C1C[C@@H](O)[C@]2(C)O (stereo not given in full)	none
CC(C)=CCC12CN3CCN(CC(C3)C1=O)C2	none
COc1cc(/C=C/[N+](=O)[O-])ccc1O	Myeloid diff 2 active
CN(CC(=O)Nc1ccccc1-c1ccccc1)C1CCCCC1	ATG4B inhibitor 73.2 | PLA2 ctr 78.9
CCOC(=O)[C@]1(C#N)[C@@H]2C=CC(C(N)=O)=CN2[C@@H](C(N)=O)[C@@H]1c1ccc(F)cc1	ATG4B inhibitor 48.2
CN1CCC2(CC1)NC(=O)c1ccccc1N2	none (no result: CHRM1 PAM, M1 antag, Myeloid diff 2, CHRM1 agonist, SKN-1 block)
CC(C)N1CCOC(c2ccc(O)c(O)c2)C1 (stereo not given)	none (no result: ATG4B inhibitor)
CCCc1nc2ccccc2c(=O)n1-c1cccc(OC)c1	none
CCCCn1c(=O)c(C(=O)Nc2cccc(C)c2)c(O)c2ccccc21	none
CCCCn1c(C)c(C(=O)O)c2cc(OC)c3ccccc3c21	none
CC(=O)O[C@H]1CC[C@@]2(C)[C@H](C1)C(=O)C[C@H]1[C@@H]3CC[C@@H]4[C@@H](CN5C[C@@H](C)CC[C@H]5[C@@]4(C)O)[C@@H]3C[C@@H]12	M1 antag 99.9
Cc1[nH]nc2ccc(-c3cncc(OC[C@@H](N)Cc4c[nH]c5ccccc45)c3)cc12	Myeloid diff 2 inconclusive
COc1ccc(OC)c(NC2=NCCCS2)c1	Myeloid diff 2 active
CCOc1cccc(CNCCc2c(C)[nH]c3ccc(OC(F)(F)F)cc23)c1O	M1 antag 36.8, Myeloid diff 2 inconclusive
O=c1c2ccccc2nc(SCC2CCCCO2)n1-c1ccccc1 (stereo not given)	ATG4B inhibitor 49.8 | PLA2 ctr inactive
COc1cc(CN2CC=C(c3ccc(F)cc3)CC2)cc(OC)c1	M1 antag 31
CC1CC(OC(=O)c2ccccc2)CC(C)N1C (stereo not given)	M1 antag 42
Brc1ccc2c(c1)C(OC1CN3CCC1CC3)c1ccccc1CS2 (stereo not given)	M1 antag 101
O=[N+]([O-])/C=C/c1c(Cl)cccc1Cl	Myeloid diff 2 active
CCCc1nc2ccccc2c(=O)n1-c1ccc(OC)cc1	SKN-1 block 36.6
C[C@H]1CC[C@@H]2N(C1)C[C@H]1[C@@H]3C[C@H]4[C@@H](CC(=O)[C@H]5C[C@@H](O)CC[C@@]54C)[C@@H]3CC[C@H]1[C@]2(C)O	M1 antag 86.3
C[n+]1ccc(-c2ccccc2)c2ccccc21	Myeloid diff 2 active
CN1CC(C(=O)c2cccs2)C(c2ccc(Cl)cc2)C1 (stereo not given)	none
CCC1(C)OC(c2ccccc2)=C/C(=C/C=C2C(=O)NC(=O)NC2=O)O1 (stereo not given)	CHRM1 agonist 23, SKN-1 block 48
CN1C2CCC1CC(OC(=O)c1ccc([N+](=O)[O-])cc1)C2 (stereo not given)	none
CC[N+](CC)(CC)CCCOC(=O)C(O)(c1ccccc1)C1CCCCC1 (stereo not given)	M1 antag 99
CNC(=O)Oc1ccccc1OC(C)C	none
COC(=O)C1=C(c2cccc(C#N)c2)C[C@@H]2CC[C@H]1N2C(=O)NCc1ccco1	none
CC1C(c2cccs2)=[N+]([O-])C(C)(C(=O)c2ccc(Cl)cc2)N1O (stereo not given)	none
COC(=O)C1=C(c2ccc(OC(F)(F)F)cc2)C[C@@H]2CC[C@H]1N2C(=O)NCCOc1ccc(OC)cc1	none
COc1ccc(CN2C(=O)C(CC(=O)NCc3ccco3)CC(C(=O)N(C)C)=C2C)cc1 (stereo not given)	none (no result: ATG4B inhibitor)
C[N+](C)(C)c1ccccc1	CHRM1 agonist 39.2
C1CCC(NC2CCCCC2)CC1	none
O=C(O)c1cc[c]([Hg][Cl])cc1	SKN-1 block 45.2
CCC1(Oc2ccccc2)C(=O)NC(=O)NC1=O	none
Cc1ncc(C(=O)O)n1C(C)c1ccccc1 (stereo not given)	none (no result: ATG4B inhibitor)
Cc1ccc(N2C(=O)NC(=O)C3(Cc4ccccc4N4CCCC43)C2=O)cc1 (stereo not given)	SKN-1 block 59
CCN(CC)P(=O)(NC(=O)c1cccn1C)N(CC)CC	none
CC(C)OCCCNC(=O)c1c(N)n(CC2CCCO2)c2nc3ccccc3nc12 (stereo not given)	Myeloid diff 2 active
O=C(c1ccc(F)c([N+](=O)[O-])c1)N1CC2CC(C1)c1cccc(=O)n1C2 (stereo not given)	none
Cc1ncc(CN2CCCC(C(=O)c3cccc(Cl)c3)C2)s1 (stereo not given)	none
CCOP(=O)(OCC)c1ccc(O)cc1	none
COc1ccc(-n2c(/C=C/c3ccc(O)c(OC)c3)nc3ccccc3c2=O)cc1	Myeloid diff 2 active
C[N+]1(C)[C@@H]2CC[C@H]1CC(OC(=O)C(c1ccccc1)c1ccccc1)C2 (stereo not given in full)	M1 antag 101.5
O=C(O)C1CN2CCC1CC2 (stereo not given)	CHRM1 agonist 25
CC(C)(C)NC(=S)N1CCn2cccc2C1c1cccnc1 (stereo not given)	none
CCOP(=S)(OCC)Oc1cc(C)oc(=O)c1	CHRM1 PAM 29
COc1ccc(CC2(CCc3ccncc3)C(=O)NC(=O)NC2=O)cc1OC	none
